Among the data in PubChem BioAssay (NCI) are growth values, retold here.

Test in all cases: NCI-60 one-dose screen, 48 h (100 = growth as untreated, 0 = no growth, -100 = all killed)
Common to all, as to details: 10 µM unless noted

In assay [1] the test system is SK-MEL-2 melanoma.
Assay [2] has as its system EKVX NSCLC.
The subject of assay [3] is SN12C renal.
In assay [4] the test system is UO-31 renal.
Assay [5] concerns TK-10 renal.
The subject of assay [6] is ACHN renal.
The test system of assay [7] is CAKI-1 renal.
Assay [8] deals with A498 renal.
The test system of assay [9] is CCRF-CEM leukemia.
Assay [10] deals with MOLT-4 leukemia.
Assay [11] concerns SR leukemia.
Assay [12] has as its system RPMI-8226 leukemia.
Assay [13] relates to OVCAR-8 ovarian.
Assay [14] has as its system OVCAR-5 ovarian.
The subject of assay [15] is OVCAR-4 ovarian.
The subject of assay [16] is SK-OV-3 ovarian.
For assay [17], the system named is IGROV1 ovarian.
The test system of assay [18] is OVCAR-3 ovarian.
In assay [19] the test system is HS 578T breast.
Assay [20] relates to NCI/ADR-RES ovarian.

Molecules are shown by their SMILES. About 83,000 compounds went through this panel and 20% of them were active in at least one assay; those are over-represented in the sample as a whole.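 Interpretation: 100, growth as untreated; towards 0, rising growth inhibition; 0, no net growth; 0 to -100, cell death. Compounds scoring below 10 were considered active.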 Unmarked numbers belong to inactive results. Active and inactive are the calls of the source.

Take `CC/C=C\C[C@H](O)C/C=C1/C(=O)C=C[C@@H]1C/C=C\CCCC(=O)O`: the growth is 62.2% in assay [1]; 105% in assay [2]; 46.2% in assay [3]; 74.3% in assay [4]; 103% in assay [5]; 84.5% in assay [6]. In addition, the growth in assay [7] was 83.9%; in assay [8] it was 90.9%; in [9], 4.11% (active); in assay [10], 5.7% (active); in [11], 10.3%; in [12], 10.1%. Also, the growth in assay [13] was 20%; in assay [14], 128%; in assay [15] it was 74.8%; in [16] it was 116%; in [17] it was 99.2%; in assay [18], 14.8%. The growth was 85% in assay [19] and 78.3% in assay [20].
Regarding `CCCCCCCCCCCCCCCCCCOc1ccccc1CC(=O)NCC[N+]1(C)CCCCC1`, the growth in assay [1] was 64.5%; in [2], 89.1%; in assay [3], 33%; in assay [4] it was 76.2%; in assay [5], 42.1%; in [6] it was 93.6%. Besides, the growth was 79.3% in assay [7]; 66% in assay [8]; 17.1% in [9]; 9.62% (active) in assay [10]; 26.3% in assay [11]; 50.9% in assay [12]. The growth in assay [13] was 57.1%; in assay [14] it was 30%; in assay [15], 40.3%; in [16], 77%; in assay [17], -8.66% (active); in [18], 46.5%. Also, the growth in [19] was 61.8%; in assay [20], 104%.
In the case of `CN(C)c1ccc(-c2nc(-c3ccccc3)c(-c3ccccc3)[nH]2)cc1`, the growth in assay [1] was 83.9%; in assay [2], 61.1%; in [3] it was 92.9%; in assay [4] it was 84.8%; in [5] it was 99.6%; in [6] it was 94%. Besides, the growth in assay [7] was 84.6%; in assay [8] it was 82.4%; in [9] it was 90%; in assay [10] it was 83.4%; in [11] it was 88.2%; in assay [12], 90%. Moreover, the growth was 96.9% in assay [13]; 122% in assay [14]; 94% in [15]; 83.1% in assay [16]; 91.6% in [17]; 114% in assay [18]. Also, the growth in [19] was 103%; in assay [20] it was 95%.
Regarding `COc1cccc(Nc2ncnc3cc(NC(=O)CCl)ccc23)c1`, the growth in assay [1] was -45.3% (active); in assay [2] it was -24.4% (active); in [3], -74.7% (active); in [4], -93.9% (active); in [5] it was -13.2% (active); in assay [6], -97.6% (active). Further, the growth is -97.2% (active) in [7]; -5.63% (active) in assay [8]; -26.9% (active) in assay [9]; -31% (active) in assay [10]; -23.3% (active) in [11]; -44.8% (active) in assay [12]. Further, the growth is -36.6% (active) in [13]; -82.2% (active) in assay [14]; -59.5% (active) in assay [15]; -15.9% (active) in assay [16]; -64.7% (active) in [17]; -82.9% (active) in assay [18]. In addition, the growth in assay [19] is -15.4% (active); in assay [20], -26.4% (active).
For the compound `COc1ccc2c(c1)c(/C(O)=C1\COC(=O)C1=O)cn2Cc1ccc(F)cc1`, the growth was 85.5% in assay [1]; 106% in [2]; 92.9% in assay [3]; 72.9% in [4]; 119% in [5]; 103% in [6]. In addition, the growth in [7] is 125%; in assay [8], 91.5%; in assay [9], 76.7%; in assay [10], 112%; in assay [11], 136%; in [12], 72.1%. In addition, the growth was 111% in assay [13]; 98% in [14]; 97.1% in assay [15]; 110% in assay [16]; 44% in assay [17]; 107% in [18]. For the same compound, the growth is 109% in assay [19] and 107% in assay [20].
Consider `CN1CCN(c2ccc3nc4c(nc3c2C(F)(F)F)C(=O)c2ncccc2C4=O)CC1`, for which the growth in assay [1] is -34.5% (active); in [2] it was 5.13% (active); in assay [3] it was -95.4% (active); in assay [4], -19.1% (active); in assay [5], 80.3%; in assay [6] it was -44.2% (active). The growth in [7] was 33.1%; in assay [8] it was -21.1% (active); in [9], 5.71% (active); in assay [10] it was -36.4% (active); in [11], -27.2% (active); in assay [12], 27.6%. In addition, the growth was -10.9% (active) in [13]; -90.4% (active) in assay [14]; -91.1% (active) in [15]; 29.7% in [16]; -32.6% (active) in assay [17]; -27.9% (active) in assay [18]. Besides, the figures for the growth in [19] and in assay [20] were -16% (active) and 10.1%, respectively.
As to `COc1ccc(/C=C2\CN(C(=O)C(Cl)Cl)C/C(=C\c3ccc(OC)cc3)C2=O)cc1`, the growth is 68.6% in assay [1]; 14.5% in [2]; -38.9% (active) in assay [3]; -97.8% (active) in [4]; 20.4% in [5]; -58.3% (active) in [6]. The growth is -18.9% (active) in [7]; -73.1% (active) in assay [8]; 9.77% (active) in assay [9]; 5.42% (active) in [10]; 1.01% (active) in [11]; -14.3% (active) in assay [12]. Also, the growth in assay [13] is 19%; in assay [14], 9.63% (active); in [15], 3.73% (active); in assay [16], 41.6%; in assay [17], -50.7% (active); in assay [18], -75.3% (active). Besides, the growth in assay [19] is 17.8%; in [20] it was 11.6%.
